Measurements reported in PubChem BioAssay AID588692 (Broad Institute, 2011).
The whole screen tested about 360,000 compounds, of which about 830 (0.23%) were called active. Many of the other results were omitted from the sample, so actives are more common in it than they were. Unmarked numbers belong to inactive results.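 The calls were made as follows: active = mean luciferase reporter signal, scaled so untreated is 0 and the glycosylation-blocking control 100, at or above a set limit in every replicate; inconclusive = mean reaches the limit but not every replicate does; inactive = mean below the limit.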

experiment: increase of ERlucT glycosylation luciferase signal, primary screen, N-linked glycosylation inhibitor project, D54 ERlucT cells, luminescence, set 2 (AID 588692); conditions: 24 h, at 12.5 µM, active compounds read high, percent of 100 nM tunicamycin response;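 also: luciferase carries N-glycosylation sites so blocking glycosylation raises the light; 0% = median of neutral control wells and 100% = median of 100 nM tunicamycin wells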

Row | SMILES | reporter increase
1 | COc1ccc([C@@H]2[C@@H]3C(=O)N(C(C)(C)C)C(=O)[C@@H]3[C@]3(Cc4ccccc4)C(=O)N(c4cccc(Br)c4)C(=O)N23)cc1 | 36.7% (active)
2 | CS(=O)(=O)N(CC(O)Cn1c2ccccc2c2ccccc21)c1cccc2ccccc12 (stereo not given) | -2.21%
3 | CN(CC1CCCO1)S(=O)(=O)c1ccc(C(=O)Nc2ccc([N+](=O)[O-])cc2)cc1 (stereo not given) | -5.35%
4 | O=C1[C@H]2[C@@H](c3ccc(Cl)cc3)N3C(=O)N(c4cccc(F)c4)C(=O)[C@@]3(Cc3ccccc3)[C@H]2C(=O)N1C1CCCCC1 | -1.72%
5 | Cc1cc(F)ccc1N1CCC(N2CCN(C)C(CCO)C2)CC1 (stereo not given) | -1.14%
6 | N#Cc1cc([N+](=O)[O-])ccc1NCC1CCCO1 (stereo not given) | -0.076%
7 | Cc1cc(Cl)ccc1N1C(=O)CC(SCCC(=O)O)C1=O (stereo not given) | 1.84%
8 | Cn1ccc(=Nc2ccc(NC(=O)c3ccc(N=c4ccn(C)c5ccc([N+](=O)[O-])cc45)cc3)cc2)cc1 | 32.9% (active)
9 | Cc1cc(C)c2nc3nc(C)cc(C)c3c(N)c2c1 | 79% (active)
10 | COc1ccc(OC)c2[nH]c(=O)c(CCNC(=O)C(=O)c3c[nH]c4ccccc34)cc12 | -0.931%
11 | O=C(Cc1ccccc1)Nc1ccc(C(=O)Nc2ccccc2C(=O)O)cc1 | 1.55%
12 | O=C(Nc1ccc(Cl)cc1)C1Cc2c(-c3ccc4c(c3)OCO4)ccnc2O1 (stereo not given) | 1.69%
13 | C[C@@H]1C[C@@H]2O[C@H]2/C=C\C=C\C(=O)Cc2c(Cl)c(O)cc(O)c2C(=O)O1 | -14.3%
14 | O=C(COC(=O)Cn1cnc2ccccc2c1=O)NCc1ccccc1Cl | 0.775%
15 | c1ccc2cc3c(NCCN4CCOCC4)ccnc3cc2c1 | 102% (active)
16 | Cn1cnnc1SCc1nnc(-c2ccccc2Br)o1 | 2.03%
17 | CCCc1nc2ccccc2c(C(=O)OCc2nnc(-c3cc(OC)c(OC)c(OC)c3)o2)c1CC | 1.91%
18 | COc1cccc(OC)c1C(=O)Nc1ccc2c(c1)n(C)c(=O)n2C | 9.32%
19 | C=CCn1c(SCC(=O)NCCCO)nc2sc3c(c2c1=O)CCC3 | 0.299%
20 | O=C(NCCN1CCOCC1)c1ccccc1N1C(=O)[C@@H]2Cc3c([nH]c4ccccc34)C(c3cccc(Cl)c3)N2C1=O (stereo not given in full) | 4.03%
21 | O=C(OC(C(=O)NC1CCCC1)c1ccc(F)cc1)c1ccno1 (stereo not given) | 3.11%
22 | O=C(NCCN1CCOCC1)c1cc(Sc2cccc(Cl)c2)nc2ccccc12 | -2.52%
23 | CCN(CC(=O)Nc1c(F)cccc1F)C(=O)C1CCC1 | 0.369%
24 | COCCn1cnc2c1c(=O)n(CC(=O)NN)c(=O)n2Cc1ccccc1 | -0.206%
25 | Cc1nc(-c2ccccc2)sc1-c1nnc(C2CC2)o1 | 0.986%
